Legend:
Test in all cases: log2 ratio of Biotin-Ahx-Ub-VS probe labelling (fragment/DMSO); higher = less target engagement (more negative = stronger competition), active = hit call of the paper (q ≤ 0.05, log2 ratio ≤ -1)
Conditions in all cases: compound concentration: 200 uM; treatment time: 3 h
OTUD6B = biological target: T1, OTUD6B (UniProt Q8N6M0)
T1 sequence (whole entry): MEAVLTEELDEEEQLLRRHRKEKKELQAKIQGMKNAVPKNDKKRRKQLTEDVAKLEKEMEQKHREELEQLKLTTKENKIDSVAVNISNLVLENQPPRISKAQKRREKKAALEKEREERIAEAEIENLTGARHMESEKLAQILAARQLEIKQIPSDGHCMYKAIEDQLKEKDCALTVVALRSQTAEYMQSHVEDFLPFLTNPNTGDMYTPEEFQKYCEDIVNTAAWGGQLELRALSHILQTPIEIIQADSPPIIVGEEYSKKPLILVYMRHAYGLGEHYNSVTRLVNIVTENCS
Method in brief: (§1)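 Labelling with Biotin-Ahx-Ub-VS (0.5 µM final, 1 h) followed a 3 h triplicate treatment of HEK293T lysate (495 µg per sample, Tris/CHAPS/IGEPAL buffer with protease inhibitors) with fragment at 200 µM or vehicle. Labelled DUBs were NeutrAvidin-enriched, digested with LysC and trypsin, and run by diaPASEF LC-MS/MS. The values, average log2 fragment/vehicle ratios by unpaired t-test, come from global-median-normalised Spectronaut label-free quantities. Proteins with ≥2 unique peptides were used.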

OTUD7B = biological target: T2, OTUD7B (UniProt Q6GQQ9)
T2 sequence (whole entry): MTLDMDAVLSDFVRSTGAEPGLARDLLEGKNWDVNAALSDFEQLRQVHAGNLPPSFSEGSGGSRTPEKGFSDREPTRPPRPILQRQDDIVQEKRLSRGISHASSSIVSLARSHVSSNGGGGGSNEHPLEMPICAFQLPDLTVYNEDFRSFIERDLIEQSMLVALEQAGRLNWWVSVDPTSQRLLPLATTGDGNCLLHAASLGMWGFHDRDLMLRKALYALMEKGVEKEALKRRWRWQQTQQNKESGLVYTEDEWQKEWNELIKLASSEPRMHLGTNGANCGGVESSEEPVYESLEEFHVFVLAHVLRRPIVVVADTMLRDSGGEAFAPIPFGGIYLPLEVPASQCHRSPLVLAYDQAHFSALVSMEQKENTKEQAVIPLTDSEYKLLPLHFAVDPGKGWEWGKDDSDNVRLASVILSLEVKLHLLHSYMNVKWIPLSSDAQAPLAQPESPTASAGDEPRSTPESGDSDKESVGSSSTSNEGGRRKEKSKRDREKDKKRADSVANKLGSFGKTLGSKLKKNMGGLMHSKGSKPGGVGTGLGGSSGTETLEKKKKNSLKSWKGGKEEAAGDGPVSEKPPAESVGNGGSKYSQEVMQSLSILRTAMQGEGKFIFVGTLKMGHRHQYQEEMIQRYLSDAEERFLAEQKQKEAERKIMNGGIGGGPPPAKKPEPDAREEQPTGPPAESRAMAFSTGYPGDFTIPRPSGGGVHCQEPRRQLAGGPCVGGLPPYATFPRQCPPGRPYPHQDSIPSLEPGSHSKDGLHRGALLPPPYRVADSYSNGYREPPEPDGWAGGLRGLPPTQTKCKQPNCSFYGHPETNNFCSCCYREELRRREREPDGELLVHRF
Method in brief: as §1

PRPF8 = PRPF8 (UniProt Q6P2Q9)
Method in brief: as §1

PSMD7 = biological target: T3, PSMD7 (UniProt P51665)
T3 sequence (whole entry): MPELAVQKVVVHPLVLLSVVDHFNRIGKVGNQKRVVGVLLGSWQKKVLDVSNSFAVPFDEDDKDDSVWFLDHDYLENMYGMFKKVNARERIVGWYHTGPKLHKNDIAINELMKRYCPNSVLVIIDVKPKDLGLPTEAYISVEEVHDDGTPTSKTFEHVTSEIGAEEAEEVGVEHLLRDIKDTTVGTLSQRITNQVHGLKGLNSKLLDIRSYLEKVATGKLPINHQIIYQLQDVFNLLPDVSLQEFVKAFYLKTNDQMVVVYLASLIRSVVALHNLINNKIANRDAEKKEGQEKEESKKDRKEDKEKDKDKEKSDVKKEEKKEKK
Method in brief: as §1

UCHL1 = UCHL1 (UniProt P09936)
Method in brief: as §1

UCHL3 = biological target: T4, UCHL3 (UniProt P15374)
T4 sequence (whole entry): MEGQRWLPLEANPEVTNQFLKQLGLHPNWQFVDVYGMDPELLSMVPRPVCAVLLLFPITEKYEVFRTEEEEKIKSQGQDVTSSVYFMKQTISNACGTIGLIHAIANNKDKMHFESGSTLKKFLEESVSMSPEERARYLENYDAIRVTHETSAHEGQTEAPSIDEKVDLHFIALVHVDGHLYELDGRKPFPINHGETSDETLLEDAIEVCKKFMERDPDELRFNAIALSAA
Method in brief: as §1

UCHL5 = biological target: T5, UCHL5 (UniProt Q9Y5K5)
T5 sequence (whole entry): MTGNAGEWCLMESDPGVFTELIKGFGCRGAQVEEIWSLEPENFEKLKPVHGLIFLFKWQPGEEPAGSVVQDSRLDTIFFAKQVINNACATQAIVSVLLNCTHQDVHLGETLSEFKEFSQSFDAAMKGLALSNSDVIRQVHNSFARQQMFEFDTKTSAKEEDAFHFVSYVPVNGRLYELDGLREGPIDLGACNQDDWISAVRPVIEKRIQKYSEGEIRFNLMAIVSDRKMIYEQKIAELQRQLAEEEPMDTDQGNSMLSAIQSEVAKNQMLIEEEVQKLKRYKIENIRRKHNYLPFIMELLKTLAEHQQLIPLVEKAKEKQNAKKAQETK
Method in brief: as §1

USP10 = USP10 (UniProt Q14694)
Method in brief: as §1

USP15 = biological target: T6, USP15 (UniProt Q9Y4E8)
T6 sequence (whole entry): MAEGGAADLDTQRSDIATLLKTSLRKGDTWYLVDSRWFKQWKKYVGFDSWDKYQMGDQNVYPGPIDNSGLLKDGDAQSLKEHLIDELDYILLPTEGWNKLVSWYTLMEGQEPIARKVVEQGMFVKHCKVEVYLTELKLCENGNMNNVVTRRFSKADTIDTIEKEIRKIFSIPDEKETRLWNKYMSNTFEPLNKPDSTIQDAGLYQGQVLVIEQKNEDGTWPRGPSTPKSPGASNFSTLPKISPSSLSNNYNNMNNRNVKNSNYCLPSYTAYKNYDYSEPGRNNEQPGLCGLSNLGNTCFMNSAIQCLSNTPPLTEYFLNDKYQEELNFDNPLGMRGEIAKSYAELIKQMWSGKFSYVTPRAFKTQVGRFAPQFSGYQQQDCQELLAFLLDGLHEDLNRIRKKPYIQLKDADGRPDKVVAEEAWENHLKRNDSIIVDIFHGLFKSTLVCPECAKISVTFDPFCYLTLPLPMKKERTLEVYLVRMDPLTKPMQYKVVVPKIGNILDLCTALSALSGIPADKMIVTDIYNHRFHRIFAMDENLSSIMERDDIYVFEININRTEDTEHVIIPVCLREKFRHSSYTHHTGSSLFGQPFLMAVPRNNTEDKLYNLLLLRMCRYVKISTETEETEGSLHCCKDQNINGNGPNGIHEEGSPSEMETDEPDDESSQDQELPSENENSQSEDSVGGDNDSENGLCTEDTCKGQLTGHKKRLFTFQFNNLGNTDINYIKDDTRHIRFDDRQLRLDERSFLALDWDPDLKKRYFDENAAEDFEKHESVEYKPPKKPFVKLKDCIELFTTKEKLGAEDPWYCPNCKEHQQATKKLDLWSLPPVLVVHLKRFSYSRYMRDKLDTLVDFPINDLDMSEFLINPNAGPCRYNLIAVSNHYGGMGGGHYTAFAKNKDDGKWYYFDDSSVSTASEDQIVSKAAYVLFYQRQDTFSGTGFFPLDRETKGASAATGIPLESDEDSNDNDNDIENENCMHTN
Method in brief: as §1

USP16 = USP16 (UniProt Q9Y5T5)
Method in brief: as §1

Measured: log2 ratio of Biotin-Ahx-Ub-VS probe labelling

Sequence of UCHL1 (P09936 whole entry, looked up): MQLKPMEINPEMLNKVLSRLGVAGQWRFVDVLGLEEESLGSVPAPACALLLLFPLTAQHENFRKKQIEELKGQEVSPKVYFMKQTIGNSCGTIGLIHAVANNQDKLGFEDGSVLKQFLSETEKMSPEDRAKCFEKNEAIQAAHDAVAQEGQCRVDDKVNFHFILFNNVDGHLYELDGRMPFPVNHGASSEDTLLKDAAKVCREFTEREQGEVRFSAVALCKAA
Sequence of USP16 (Q9Y5T5 whole entry, looked up): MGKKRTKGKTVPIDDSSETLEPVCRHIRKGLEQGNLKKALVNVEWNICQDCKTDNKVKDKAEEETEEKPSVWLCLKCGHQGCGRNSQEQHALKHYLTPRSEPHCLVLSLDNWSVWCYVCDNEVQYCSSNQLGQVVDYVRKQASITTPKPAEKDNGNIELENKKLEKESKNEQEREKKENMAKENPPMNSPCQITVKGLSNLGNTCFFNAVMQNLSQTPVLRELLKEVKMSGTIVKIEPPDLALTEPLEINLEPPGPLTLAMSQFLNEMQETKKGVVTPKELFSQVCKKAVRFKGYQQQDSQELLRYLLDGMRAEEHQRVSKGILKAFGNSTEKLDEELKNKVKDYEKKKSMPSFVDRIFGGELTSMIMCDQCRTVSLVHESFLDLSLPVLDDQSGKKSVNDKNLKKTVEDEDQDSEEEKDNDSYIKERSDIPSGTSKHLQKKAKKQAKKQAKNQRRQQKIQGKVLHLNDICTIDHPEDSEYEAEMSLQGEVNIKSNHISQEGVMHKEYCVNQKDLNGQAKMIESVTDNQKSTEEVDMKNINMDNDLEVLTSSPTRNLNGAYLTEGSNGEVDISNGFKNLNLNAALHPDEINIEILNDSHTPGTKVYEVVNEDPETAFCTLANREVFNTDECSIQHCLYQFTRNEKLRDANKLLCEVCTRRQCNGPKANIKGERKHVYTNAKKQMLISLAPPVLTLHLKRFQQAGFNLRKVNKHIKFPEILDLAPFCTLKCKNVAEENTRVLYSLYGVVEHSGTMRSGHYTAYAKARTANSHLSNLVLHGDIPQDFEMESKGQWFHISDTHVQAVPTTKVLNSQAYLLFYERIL
Sequence of USP10 (Q14694 whole entry): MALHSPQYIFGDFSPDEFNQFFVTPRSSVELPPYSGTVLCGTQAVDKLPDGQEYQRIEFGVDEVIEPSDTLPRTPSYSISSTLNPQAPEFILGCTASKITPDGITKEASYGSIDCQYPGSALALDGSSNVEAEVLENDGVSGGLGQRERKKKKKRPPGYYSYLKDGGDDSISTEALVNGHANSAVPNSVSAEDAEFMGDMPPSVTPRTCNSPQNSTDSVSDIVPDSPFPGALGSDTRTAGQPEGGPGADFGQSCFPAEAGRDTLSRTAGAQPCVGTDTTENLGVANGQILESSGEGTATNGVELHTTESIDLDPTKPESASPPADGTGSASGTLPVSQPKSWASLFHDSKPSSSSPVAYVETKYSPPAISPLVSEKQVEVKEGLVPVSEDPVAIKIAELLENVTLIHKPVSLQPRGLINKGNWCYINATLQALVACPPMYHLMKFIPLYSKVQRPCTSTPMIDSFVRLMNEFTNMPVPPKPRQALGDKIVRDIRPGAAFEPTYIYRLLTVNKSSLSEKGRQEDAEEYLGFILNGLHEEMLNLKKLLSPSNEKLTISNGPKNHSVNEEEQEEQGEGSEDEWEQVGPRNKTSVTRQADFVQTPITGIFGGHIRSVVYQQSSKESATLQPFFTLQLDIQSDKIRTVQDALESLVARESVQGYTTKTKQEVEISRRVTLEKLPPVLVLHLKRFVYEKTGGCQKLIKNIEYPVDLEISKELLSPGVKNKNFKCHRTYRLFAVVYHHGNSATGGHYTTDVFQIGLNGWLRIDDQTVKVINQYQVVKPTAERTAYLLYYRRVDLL

CC1Cc2ccccc2N1C(=O)CCl (stereo not given)
active: UCHL1 -1.4
inactive: OTUD6B -0.391 | OTUD7B -0.238 | PRPF8 -0.117 | PSMD7 -0.328 | UCHL3 0.164 | UCHL5 -0.572 | USP10 -0.242 | USP15 -0.382 | USP16 0.0877

From the supplement of paper PMC11732987, “Enantioselective OTUD7B fragment discovery through chemoproteomics screening and high-throughput optimisation” (Communications Chemistry, 2025)
